Bioassay records deposited in PubChem BioAssay by National Center for Advancing Translational Sciences (NCATS).
Compounds with a hit are over-represented: about 1.6% of the library has one in this group of screens.
gsp antag = antagonizes gsp, the McCune-Albright syndrome mutation | gsp-mutant cells, cAMP HTRF, 30 min | Potency, µM (series often up to 76.9 µM), for inactives: at the top dose activity change, negative = inhibition, actives largely listed as inhibitors | actives 0.4% (n = 340,000); calls by dose curve; cell line not stated here;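 also: intracellular cAMP measured with PDE inhibitor Ro 20-1724 present during compound exposure; potency is read from the fitted curve at half-maximal effect; % is scaled to controls: 0 for no effect and ±100 for the full control effect; nearly all actives have a fitted effect of over 65% in size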
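Cells, 2000/well, grown 16–24 h in DMEM 10% FBS with 0.5 mg/ml G418, then compounds plus […] (300 uM addition stock), 30 min at 37C. cAMP read by HTRF (cAMP-d2 and anti-cAMP antibody-K in lysis buffer) after 30 min RT.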
RXFP1 agonist = RXFP1 (human) receptor agonism. Q9HBX9. HEK293T-RXFP1 cAMP TR-FRET, 30 min; response scale: percent of porcine relaxin response, buffer zero. Potency, µM (series often up to 57.5 µM), without a hit: at the highest dose activation, usual class: activators. actives 0.3% (n = 370,000); active = well fitted activation curve with a large enough effect; inconclusive = small, poorly fitted or top-dose-only effect; also: potency is read from the fitted curve at half-maximal effect; % is scaled to controls: 0 for no effect and ±100 for the full control effect; nearly all actives have a fitted effect of over 60% in size
Target sequence (Q9HBX9 whole entry, looked up): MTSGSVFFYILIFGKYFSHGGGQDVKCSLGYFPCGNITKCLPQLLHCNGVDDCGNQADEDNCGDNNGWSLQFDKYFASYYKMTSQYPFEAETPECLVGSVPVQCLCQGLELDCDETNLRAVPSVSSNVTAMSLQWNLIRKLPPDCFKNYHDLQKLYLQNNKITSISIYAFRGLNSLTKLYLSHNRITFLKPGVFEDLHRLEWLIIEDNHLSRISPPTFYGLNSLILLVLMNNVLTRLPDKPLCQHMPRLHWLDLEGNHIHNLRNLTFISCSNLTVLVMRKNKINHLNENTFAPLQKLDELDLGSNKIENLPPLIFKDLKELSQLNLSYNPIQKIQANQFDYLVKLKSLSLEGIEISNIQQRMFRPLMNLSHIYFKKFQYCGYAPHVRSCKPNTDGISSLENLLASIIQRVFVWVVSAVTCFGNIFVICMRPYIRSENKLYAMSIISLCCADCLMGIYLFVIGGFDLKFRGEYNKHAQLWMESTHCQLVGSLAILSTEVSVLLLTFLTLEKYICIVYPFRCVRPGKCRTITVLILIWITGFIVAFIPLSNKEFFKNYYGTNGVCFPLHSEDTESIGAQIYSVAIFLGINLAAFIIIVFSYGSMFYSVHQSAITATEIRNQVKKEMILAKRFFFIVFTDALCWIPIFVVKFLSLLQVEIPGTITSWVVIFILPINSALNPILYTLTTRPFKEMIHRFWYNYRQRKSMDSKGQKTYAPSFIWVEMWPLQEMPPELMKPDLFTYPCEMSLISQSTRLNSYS
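cAMP rise read by TR-FRET after 30 min, 37C compound exposure (up to 58 uM) in RXFP1-transfected HEK293 cells with Ro 20174 present. EC50 from Hill-equation fits, with 29 nM porcine relaxin as 100% and buffer as basal.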
gsp ag = activates gsp, the McCune-Albright syndrome mutation; gsp mutant cells, cAMP HTRF, 30 min; Potency, µM (series often up to 76.9 µM), without a hit: at the top dose activation (cAMP increase), most hits filed as activators; actives 0.13% (n = 340,000); AID 624287; active = well fitted activation curve with a large enough effect; inconclusive = small, poorly fitted or top-dose-only effect, or another doubt; inactive = no such curve, though single readings can be large or run the other way; cell line not stated here;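 also: phosphodiesterase inhibitor Ro 20-1724 added with compounds to block cAMP breakdown; potency is read from the fitted curve at half-maximal effect; nearly all actives have a fitted effect of over 60% in size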
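Cells stably selected in G418 were plated at 2000/well, grown 16-24 hr, then given compounds in DMSO with the PDE inhibitor […] (300 uM solution added) for 30 min at 37C; cAMP was read by HTRF.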
RXFP1 antag = antagonists of human relaxin receptor RXFP1. HEK293-RXFP1, relaxin-stimulated cAMP HTRF, 30 min; active compounds read low. activity change, negative = inhibition, % at 57.5 µM. actives 0.59% (n = 350,000);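 active = activity change of -60% or lower, but not beyond a set lower limit; inconclusive = change between -60% and -40%, or beyond the set limit; inactive = change above -40%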; also: % is scaled to controls: 0 for no effect and ±100 for the full control effect
Giardia killer = Giardia lamblia killing; AID 540267; actives 0.15% (n = 340,000); Giardia lamblia trophozoite viability; activity change, % at 7.66 µM, hits read low; in the data active = activity change below about -80%; inconclusive = between about -30% and that limit;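 also: parasites exposed to compound for two days anaerobically before the ATP read; % is scaled to controls: 0 for no effect and ±100 for the full control effect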
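Media and compound were dispensed first, then trophozoites at 100 cells/well; plates sat 48 hrs at 37 deg C without oxygen before ATP luminescence reagent was added and read after 15-30 min at room temperature.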
FBPA coupling cs = counter-screen for Giardia aldolase inhibitors: coupling enzyme system | actives 0.67% (n = 290,000) | coupling enzyme system counterscreen, AmpLite Red fluorescence | activity change, negative = inhibition, % at 58.2 µM, hits read low; in the data active = activity change below about -30%; also: % is scaled to controls: 0 for no effect and ±100 for the full control effect
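Counterscreen lacking aldolase: glyceraldehyde-3-phosphate coupling-enzyme reagent preincubated 10 min at RT with compound (at 57.5 uM final), then substrate/coupling system with AmpLite Red added; fluorescence read at 525/598 nm after 20 min RT.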
Active calls of the source: *; ? = inconclusive; . = no result given; ! = not confirmed by another sample; [ ] = dose if it differs, or a comment.

SMILES	gsp antag	RXFP1 agonist	gsp ag	RXFP1 antag	Giardia killer	FBPA coupling cs
COc1cc(/C=N/NC(=O)c2cn(-c3cccc(C)n3)cn2)ccc1O	0.7%	-0.7%	23.8%	-11.5	-8.4	2.1
Nc1c(C(=O)NCCN2CCOCC2)c2nc3ccccc3nc2n1-c1ccccc1	-15.8%	3.8%	-9.8%	-6.1	0.0	-30.3*
Cc1ccc(-c2csc(NC(=O)c3ccc(C)o3)n2)cc1	-22.2%	0.6%	2.3%	-10.8	6.7	0.8
Cc1cc(=O)nc2c3ccccc3n(C(C)C(=O)NCCN3CCOCC3)n12 (stereo not given)	-0.5%	8.0%	9.6%	-1.3	-14.3	.
COc1ccc(CN(C)CC(O)COc2ccc(C(=O)c3ccccc3)cc2)c(OC)c1OC (stereo not given)	-1.3%	1.7%	?	-19.6	45.7	-0.4
CC(=O)[C@]1(O)Cc2c(O)c3c(c(O)c2[C@@H](O[C@H]2C[C@H](N)[C@H](O)[C@H](C)O2)C1)C(=O)c1c(O)cccc1C3=O	.	.	.	.	.	-35.2*
N#CC1=C(N)SC(N)=C(C#N)C1Cc1ccccc1	4.8%	7.8%	51.7%	.	-0.8	-1.4
COc1ccc(COC(=O)N/N=C2/C[C@@H](O)[C@@H](O)[C@@H]3[C@@H]4C(=O)N(c5cccc(Oc6ccccc6)c5)C(=O)[C@H]4CC[C@H]23)cc1	.	.	.	.	.	3.1
CC(=O)c1ccccc1OCC(O)CN1CCN(CCN2C(=O)c3cccc4cccc(c34)C2=O)CC1 (stereo not given)	31.6µM*	0.0%	-15.7%[15.4 µM]	-23.0	5.4	1.6
Cc1ccc(NN2C(=O)C=C(c3ccc(Cl)cc3)C2=O)cc1	-6.6%	1.7%	?	-95.6*	-2.1	-2.4
CCc1cc(C(=O)NN2C(=O)NC3(CCCCC3)C2=O)sc1C	4.6%	0.6%	?	-0.9	10.1	.
Cc1cc(N2CCN(S(=O)(=O)c3ccc(Cl)cc3)CC2)c2ccccc2n1	50.1µM*	0.8%	-4.4%	-24.9	7.2	3.2
CCC(C)n1c(NC(=O)c2ccccc2)c(C#N)c2nc3ccccc3nc21 (stereo not given)	-11.4%	5.4%	-4.3%	-20.9	-6.0	-49.3*
N[C@@H](CSCCCO)C(=O)O	.	.	.	-2.2	.	.
O=C(Nc1ccccc1)c1nnsc1S(=O)c1ccc(Cl)cc1 (stereo not given)	-1.4%	0.2%	-21.3%	-104.6*	0.0	-1.8
CC1CCCN(S(=O)(=O)c2ccc(C(=O)NC(C)c3ccccc3)cc2)C1 (stereo not given)	1.1%	-0.1%	-37.6%	-9.1	10.7	.
O=C(N/N=C/c1cccc(Br)c1)c1ccc(Cn2cc(Br)cn2)o1	35.5µM*	-0.6%	35.5%[15.4 µM]	?	-9.7	-7.2
Cn1c(=O)c2c(nc(N3CCCCC3)n2CCCNC2=NCCCC2)n(C)c1=O	20.6%	5.3%	12.6µM*	-1.7	-13.2	1.6
COc1ccc(N2C3=C(C(=O)CC(C)(C)C3)C(c3ccccc3OC)C3=C2CC(C)(C)CC3=O)cc1	28.2µM*	-0.7%	?	-21.0	7.6	-11.5
CC(=O)C1=C(c2ccc(Cl)c(Cl)c2)N(C(C)=O)n2cnnc2S1	.	3.9%	.	-83.3*	.	.
CCOc1ccccc1CNC(=O)CCn1c(=O)c2cccn2c2ccc(F)cc21	.	-0.4%	.	-7.9	.	.
Cc1[nH]c2ccccc2c1C(c1ccccn1)c1c(C)[nH]c2ccccc12	-11.4%	-3.7%	7.5%	-6.1	5.5	-71.2*
COCCNC(=O)c1c(-c2ccccc2)c(-c2ccccc2)nn(C)c1=O	.	-2.5%	.	-6.1	.	.
COC(=O)C1=CO[C@@H](C)[C@@H]2CN3CCc4c([nH]c5ccccc45)[C@@H]3C[C@H]12	.	.	.	.	.	-31.3*
O=C1C(Cl)=C(Nc2ccccc2)C(=O)c2ccccc21	-4.8%	0.5%	-39.9%	.	-0.9	-33.2*
SMILES	gsp antag	RXFP1 agonist	gsp ag	RXFP1 antag	Giardia killer	FBPA coupling cs
O=c1c2sc3nc(N4CCOCC4)c4c(c3c2ncn1C(c1ccccc1)c1ccccc1)CCCC4	5.6%	.	-0.4%	8.2	-10.2	.
C[C@]12O[C@H]1[C@@H](O)C(Br)=C(CO)[C@H]2O	.	.	.	.	.	0.0
CN(C)c1ccc(N/C=C/C(=O)C(C)(C)C)cc1	35.5µM*	-9.7%	-3.0%	?	-9.8	-29.1
O=C1CCC[C@@H](C2=CCCCC2=O)C1	.	.	.	.	.	-0.2
CC1CCN(c2ccc(NC(=O)c3ccc([N+](=O)[O-])o3)cc2)CC1	0.8%	0.4%	-50.0%	-16.5	?	.
CCC(CN)=C(c1ccccc1)c1ccccc1	.	.	.	-16.7	.	.
O=C(Nc1ccccn1)c1ccc([N+](=O)[O-])o1	4.4%	3.0%	?	13.8	-92.6*	-2.0
COc1ccc(-c2nnc(NC(=O)c3ccc(S(=O)(=O)N4CCCc5ccccc54)cc3)o2)cc1	?	2.2%	-0.8%	-64.7*	-9.8	1.4
CCC(=O)Oc1ccc(C/C(=N\O)c2ccc(O)cc2O)o1	5.62µM*	-0.8%	-19.8%	-60.1*	6.1	-3.5
O=C(O)c1cc([N+](=O)[O-])cc([N+](=O)[O-])c1N1CCN(c2cccc(C(F)(F)F)c2)CC1	4.2%	4.0%	-24.7%	-2.9	28.8	8.8
CCOC(=O)c1ccc(NC(=O)C2CCCN(c3cnccn3)C2)cc1 (stereo not given)	-4.1%	-2.1%	-2.0%	-61.4*!	27.3	2.8
COc1ccc(Br)cc1C1NC(c2ccc3c(c2)OCO3)=CC(c2cc(Cl)ccc2O)N1 (stereo not given)	.	.	.	.	1.7	.
COc1ccccc1CNC(=O)CCCc1nnc2n(C)c(=O)c3sccc3n12	-2.4%	?	14.1µM*	14.0	25.3	1.1
CC1CC(C)CN(CCCNC(=O)c2ccc3c(c2)NC(=O)CS3)C1 (stereo not given)	15.0%	0.3%	-3.1%	13.2	-26.5	2.2
Cc1ccnc(NS(=O)(=O)c2ccc(N3C(=O)c4ccccc4C3=O)cc2)n1	8.8%	?	25.1µM*	6.2	3.2	3.9
Cc1ccc2c(n1)Oc1ccc(C(C)C(=O)OCC(=O)N(C)C)cc1C2 (stereo not given)	.	.	.	-5.2	.	.
C[C@H]1CN([C@@H](C)CO)C(=O)Cc2cc(NC(=O)Cc3ccccc3)ccc2O[C@H]1CN(C)C(=O)Nc1cccc2ccccc12	3.3%	.	.	.	-10.9	.
NC(=O)c1ccsc1NC(=O)COC(=O)/C=C/c1ccc([N+](=O)[O-])cc1	4.6%	-0.1%	3.4%[15.4 µM]	-12.7	-6.4	4.9
Cc1ccccc1CSc1nnc2[nH]c(=O)cc(-c3ccccc3)n12	.	1.4%	.	-2.6	.	.
CC1=CC2C(C(O)CC3(C)C2CC(C)C32OCOC23COCO3)C2(C)C/C(=C\O)C(=O)C=C12 (stereo not given)	?	.	-12.0%	-75.7*	-10.4	.
